Out of some 190,000 compounds screened, about 1,300 (0.68%) were called active. Cut-off read from the data, not from the text of the source: active = inhibition above about 50%; inactive = the rest. Shown is part of a subset that was picked to be rich in actives.
Each molecule was assayed against Mannose-6-phosphate isomerase (Homo sapiens) (UniProt P34949) (assay: human PMI inhibitors, high substrate, primary screen, biochemical, fluorescence intensity, high mannose 6-phosphate (AID 1220)). Details: recombinant PMI enzyme, coupled fluorescence intensity; at 20 µM; active compounds read high.
Mannose-6-phosphate isomerase (Homo sapiens), sequence (P34949 whole entry, looked up): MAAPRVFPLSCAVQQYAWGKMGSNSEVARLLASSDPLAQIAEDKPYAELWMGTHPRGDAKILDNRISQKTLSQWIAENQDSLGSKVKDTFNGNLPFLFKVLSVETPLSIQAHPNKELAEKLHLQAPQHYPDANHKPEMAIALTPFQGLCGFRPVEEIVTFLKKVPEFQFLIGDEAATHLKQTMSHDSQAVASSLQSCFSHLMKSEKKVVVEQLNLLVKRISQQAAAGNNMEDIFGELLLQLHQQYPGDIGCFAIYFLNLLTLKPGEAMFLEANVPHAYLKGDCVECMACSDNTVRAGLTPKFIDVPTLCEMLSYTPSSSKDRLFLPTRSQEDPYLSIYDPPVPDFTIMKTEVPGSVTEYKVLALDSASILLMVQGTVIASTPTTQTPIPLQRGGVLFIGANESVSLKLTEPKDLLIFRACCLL
With `CCc1ccccc1NC1Nc2cc(C)nn2S1` (stereo not drawn) the inhibition was 27.6% (inactive). In the case of `CN(C)CC/C=C1\c2ccccc2Sc2ccc(Cl)cc21`, the inhibition is reported as -12.5% (inactive). For `CN(C)c1cc[nH]c(=O)c1C#N`, the inhibition was 6.4% (inactive). In the case of `CC(C)CCC(C)N=Cc1c(O)n(Cc2ccccc2)c(=O)c2ccccc12` (stereo not drawn), the inhibition is reported as 6.3% (inactive). For `CCCCn1c(NC(=O)c2ccccc2)c(C#N)c2nc3ccccc3nc21`, the inhibition was 54.7% (active). In the case of `CN1CCN(Cc2cc(Cl)c3cccnc3c2OC(=O)c2cccs2)CC1`, the inhibition is reported as 50.4% (active). `CC(=O)NC(c1ccc(Cl)cc1)c1c(O)ccc2ccc(O)cc12` (stereo not drawn) was tested, and the inhibition was 69.9% (active). `CCOc1ccccc1N1CCN(CC(=O)Nc2nnc(CC)s2)CC1` was tested, and the inhibition was -13% (inactive). In the case of `CC(/C=C/c1ccccc1)=N/NC(=O)CCC(=O)Nc1ccccc1C`, the inhibition is reported as -55.7% (inactive). `CC1=CC(C)(C)Nc2ccc(OC(=O)c3ccco3)cc21` was tested, and the inhibition was 52% (active). With `Nc1nc(NCCCN2CCOCC2)nc(Nc2ccc(F)cc2)c1[N+](=O)[O-]` the inhibition was -6.1% (inactive). For `CCn1c2ccccc2c2cc(NC(=O)N3CCOCC3)ccc21`, the inhibition was 20% (inactive). For `N#Cc1c2ccc(O)cc2n2ccccc12`, the inhibition was 62.6% (active). `O=C(CN1CC(=O)Oc2ccccc21)OCC(=O)c1ccccc1` was tested, and the inhibition was 11.2% (inactive). With `CCC(=O)NC(c1ccc(C)cc1)c1cc([N+](=O)[O-])c2cccnc2c1O` (stereo not drawn) the inhibition was 54.5% (active). With `Cc1nn2c(c1-c1ccc(Cl)cc1)N=C(c1ccco1)CC2c1ccccc1` (stereo not drawn) the inhibition was 0.1% (inactive). In the case of `CCOC(=O)c1ccccc1NC(=O)COC(=O)C1=COCCO1`, the inhibition is reported as 3.8% (inactive). In the case of `COc1ccc2nc(C(C)O)[nH]c2c1` (stereo not drawn), the inhibition is reported as 13.3% (inactive). For `COc1ccc(Oc2coc3cc(OC(=O)/C=C/c4ccc(F)cc4)ccc3c2=O)cc1`, the inhibition was -6.3% (inactive). With `COCCN(CCOC)c1nc(N)c2c(N)nc3c(c2c1C#N)CC(=O)N3Cc1ccc(Cl)cc1` the inhibition was 25.1% (inactive). In the case of `CC1(C)CC(=O)C2=C(C1)Nc1ccccc1NC2c1cccnc1` (stereo not drawn), the inhibition is reported as -11.6% (inactive). In the case of `CSc1cccc(NC(=S)N(CCCN2CCCC(C)C2)Cc2cccs2)c1` (stereo not drawn), the inhibition is reported as 4.6% (inactive). In the case of `O=[N+]([O-])c1ccccc1Nc1ccccc1`, the inhibition is reported as -3.7% (inactive). With `CCCn1c(O)c(CN2CCCC(C)C2)c(C)c(C#N)c1=O` (stereo not drawn) the inhibition was 39.4% (inactive). `COc1ccc(OC)c(S(=O)(=O)Nc2ccccc2C)c1` was tested, and the inhibition was 10.8% (inactive). For `N#C/C(=C\c1ccc(O)c([N+](=O)[O-])c1)c1nc2ccccc2s1`, the inhibition was 0.6% (inactive). For `O=C(N/N=C/c1c[nH]c2ccccc12)c1ccn(Cc2ccc(Cl)cc2)n1`, the inhibition was 1.6% (inactive). For `C=CCn1c(NC(=O)c2ccccc2Cl)c(C#N)c2nc3ccccc3nc21`, the inhibition was 54.5% (active).

Source: PubChem BioAssay AID1220 (Sanford-Burnham Center for Chemical Genomics, 2008)
